PubChem BioAssay (NCI)
“And” between values parts separate entries of the source, which are not always exact repeats. Equal entries are not always repeated. About 83,000 compounds went through this panel and 20% of them were active in at least one assay; those are over-represented in the sample as a whole.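 Step 1: grow cells in 96-well plates. Step 2: add test compound at a single concentration. Step 3: incubate 48 h. Step 4: record percent growth.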 Values without a mark were called inactive. The source made the active and inactive calls. The calls were made as follows: active = growth percent below 10; inactive = the rest.

How the values were obtained:
Assay in all cases: NCI-60 one-dose screen, 48 h (100 = growth as untreated, 0 = no growth, -100 = all killed)
Details in all cases: 10 µM unless noted
HCT-15 colon = tested on: HCT-15 colon
HT29 colon = tested on: HT29 colon
SNB-75 CNS = tested on: SNB-75 CNS
SNB-19 CNS = tested on: SNB-19 CNS
U251 CNS = tested on: U251 CNS
PC-3 prostate = tested on: PC-3 prostate
SK-MEL-5 melanoma = tested on: SK-MEL-5 melanoma
UACC-62 melanoma = tested on: UACC-62 melanoma
LOX IMVI melanoma = tested on: LOX IMVI melanoma
SK-MEL-28 melanoma = tested on: SK-MEL-28 melanoma

SMILES	growth (HCT-15 colon)	growth (HT29 colon)	growth (SNB-75 CNS)	growth (SNB-19 CNS)	growth (U251 CNS)	growth (PC-3 prostate)	growth (SK-MEL-5 melanoma)	growth (UACC-62 melanoma)	growth (LOX IMVI melanoma)	growth (SK-MEL-28 melanoma)
O=[N+]([O-])c1cccc(N=Cc2ccccc2)c1	105%	101%	96.7%	118%	103%	90.6%	104%	103%	102%	122%
CC(C)(C)OC(=O)CC1(O)CCCCC1	105%	111%	90.8%	106%	104%	96.8%	95.7%	103%	102%	105%
CC(=O)Oc1ccc(C(c2ccc(OC(C)=O)cc2)c2ccccn2)cc1	84.3% and 76.4%	91.8% and 87.1%	56.7% and 80.9%	104% and 98.8%	96% and 96.2%	73.6% and 68.9%	-7.6% (active)	96.5% and 89.4%	90.3% and 77.5%	107%
CC(C)(C)C1=CC(=O)C(C(C)(C)C)=CC1=O	97.9% and 105%	109% and 99.8%	104% and 96.6%	86.2% and 101%	96.2% and 94.2%	90.8% and 101%	93.5% and 108%	87.1% and 99.6%	91.6% and 99.5%	114% and 109%
CCOP(=O)(OCC)/C(C#N)=C/c1c(C)[nH]c2ccccc12	108%	106%	49.8%	94.6%	88.9%	83.3%	91.3%	82.3%	89.7%	113%
CCOCCC(=O)O	108%	104%	93.3%	109%	106%	91.7%	96.1%	102%	102%	109%
O=C(O)/C=C/C=C/c1ccccc1	102% and 108%	100% and 103%	103% and 98.4%	97.1% and 100%	106% and 96.9%	97.4% and 101%	102% and 94.7%	96.1% and 102%	99.3% and 97.9%	103% and 109%
Cc1cc(=NO)cc(C)n1O	113%	114%	92.6%	103%	113%	102%	112%	102%	99.9%	112%
CCCCCCC(C)CC1=C(O)c2ccccc2C(=O)C1=O (stereo not given)	28.4%	66.6%	61.6%	46%	46.3%	33.9%	11.9%	29.9%	10.2%	64.4%
CCn1c2ccc(N(C)C)cc2c2cc(N(C)C)ccc21	112%	78.9%	99.3%	102%	93.9%	72.9%	97.6%	91.9%	96.8%	98.9%
O=[N+]([O-])c1cccc2ccc(N/N=C/c3ccccc3O)nc12	93.6% and 98%	93.3% and 106%	67.8% and 87.9%	99.3% and 108%	93.7% and 98.6%	76.1% and 84.4%	88% and 90.9%	85.5% and 94.6%	83.6% and 91.4%	134% and 109%
O=C(NC(=O)c1ccc(F)c(Cl)c1)NC1CC1	86.5% and 74.6%	96.4% and 94.5%	105% and 122%	104%	104%	98.6% and 87.5%	88%	99.8% and 96.6%	98.6%	111% and 107%
Cc1ccc(S(=O)(=O)n2ccnc2)cc1	105%	106%	87.6%	117%	101%	103%	99.9%	92.7%	95.5%	111%
CC1NC(C)c2ccc3ccccc3c2O1 (stereo not given)	106%	99.8%	85.6%	104%	109%	93.3%	104%	93.7%	97.7%	111%
CCN(C)c1ccccc1	101%	103%	79.2%	106%	99%	95.8%	100%	103%	98.4%	105%
CC(=O)C[n+]1ccccc1Sc1ccc(Cl)cc1	93.3%	108%	66.1%	88.7%	73%	58.3%	90.3%	84.6%	27.6%	100%
O=C(O)C1CSCN1 (stereo not given)	109% and 96.3%	104%	109% and 73.5%	105% and 94%	104% and 97.6%	99.4% and 112%	135%	105% and 96%	108% and 102%	117% and 114%
CCOC(C)=N	105%	102%	93.2%	104%	104%	99.3%	109%	102%	100%	112%
CC(=O)Nc1cscc1NC(C)=O	106%	96.2%	93.2%	92.6%	98.9%	103%	99.3%	93.7%	98.6%	104%
NC1=NC(c2ccccc2)N=C(Nc2ccccc2)N1 (stereo not given)	102% and 98.9%	62.4% and 60.7%	53.1% and 12.8%	67% and 76%	42.8% and 44.5%	65.1% and 70.9%	69.6% and 35.6%	89%	85.8% and 83%	87.8% and 102%
Cc1c(Cl)c(C)c(Cc2c(C)c(Cl)c(C)c(Cl)c2O)c(O)c1Cl	5.02% (active)	34%	25%	10.6%	8.95% (active)	8.74% (active)	-69.7% (active)	18.2%	4.09% (active)	26.1%
